From ChEMBL document CHEMBL3988442, “University of Dundee, Small-Polar-MMV Screening Library” (2021)
Among all 48,000 compounds or so, about 13,000 (27%) showed an effect of 50% or more. This is one part of the list.

system: Wolbachia pipientis; assay: Anti-Wolbachia Cell-Based Screen; format: functional; design: scale not given: in the data most compounds retested in dose-response had high values; conditions: 5 µM

SMILES	Percent Effect
CCS(=O)(=O)c1ccc2oc([C@H]3CCN(Cc4ccccc4)C3)nc2c1	-9.259%
COc1cc(N2CCCC3(CCN(c4cccnc4)C3=O)C2)ncn1.O=C(O)C(F)(F)F (stereo not given)	-87.96%
Cc1nnc(NC(=O)NCc2ccc(C)n2C)s1	1.794%
O=C(c1cnc(NCc2sccc2Br)c(Cl)c1)N1CCCCC1	-7.953%
Cn1cccc1CCC(=O)N1CCC2(CC1)c1ccccc1CC2O (stereo not given)	8.573%
CCCNCc1cn(Cc2ccccc2)nc1-c1cccnc1.Cl	-0.3485%
CCN(CC)c1ccc2ccc(C(=O)NC3CC3)cn12	-16.69%
Cc1cc(C2CCCN2C(=O)NCc2cccnc2N(C)C)on1 (stereo not given)	-7.167%
CCCn1nccc1C(=O)N1CCCN(CCCc2ccccc2)CC1	-7.679%
COCC(=O)N1CC[C@H]2OCC[C@@]2(c2nc(C)no2)C1	6.759%
Cc1occc1C(=O)NCC(=O)NCCOc1ccc2c(c1)CCC2	29.83%
CN(C[C@@H]1CCC[C@@H]2CN(c3ncccn3)C[C@@H]21)C1CC1.O=C(O)C(F)(F)F	9.93%
CN(C)S(=O)(=O)N1C[C@@H](OCc2ccccn2)[C@H]2OCCC[C@H]21	-8.506%
CCN1C[C@@H]2CN(C(=O)c3cccn3C)C[C@@H]2C1=O	-32.3%
CCc1ccc(C(=O)N2CC[C@](C)(O)C(C)(C)C2)[nH]1	-18.68%
O=C(Nc1ccc(-c2ccn[nH]2)cc1)C1CCCN(Cc2ccoc2)C1 (stereo not given)	1.932%
CC(C)(C)Nc1nc(-c2cccnc2)c(-c2ccnc(NCCO)n2)s1	93.88%
CCNc1cc2c(nn1)CCN(C(=O)C(C)c1c(C)noc1C)C2 (stereo not given)	124.9%
CN(C)C(=O)N1CCCC2(CCN(c3ccsc3)C2=O)C1 (stereo not given)	-73.81%
CC1CCCCN1C1CN(c2ccnc(C(=O)NCc3ccco3)c2)C1 (stereo not given)	0.5235%
CCS(=O)(=O)N1CCC(C(=O)NC(Cc2ccsc2)c2nccs2)CC1 (stereo not given)	102.7%
O=C(NCc1ccccc1CN1CCCC1=O)Nc1nccs1	-2.659%
CC(C)c1nc(CN2CCOC(Cn3cncn3)C2)cs1 (stereo not given)	78.62%
CCO[C@@H]1CCN(C(=O)N(C)C)[C@@H]1Cc1cnn(C)c1	6.075%

SMILES	Percent Effect
Cc1nc(C(Cc2ccsc2)NC(=O)CN2CCOCC2)sc1C (stereo not given)	171.6%
CCCC(NC(=O)c1ccccn1)c1nnc2ccccn12 (stereo not given)	4.889%
Cc1cc(C(=O)N2CCN(c3ccncc3Cl)CC2)n(C)n1	77.84%
COCCNC(=O)C(C)N1CCN(C)CC1.O=C(O)C(=O)O (stereo not given)	114.3%
CC(NC(=O)Nc1nnc(-c2ccccn2)s1)C(=O)OC(C)(C)C (stereo not given)	4.269%
CCCS(=O)(=O)N1CCOCC2(CCN(c3ccccn3)C2)C1.O=C(O)C(F)(F)F (stereo not given)	-9.194%
Cc1noc(C)c1CCC(=O)NCCc1cccs1	18.14%
CNC(=O)NCC(CO)Cc1cccc(OC(F)(F)F)c1 (stereo not given)	137.5%
Cc1[nH]ccc1C(=O)NC1CCC(N2C(=O)CCC2=O)CC1 (stereo not given)	-10.09%
CCN1CCN(CCC(=O)NC2CC(c3cccc(Cl)c3)C2)CC1 (stereo not given)	-7.949%
COc1cccn(CC(=O)N(C)CCCOc2c(C)cccc2C)c1=O	-81.04%
COc1ccccc1C1(CNc2snc(Cl)c2C#N)CCOCC1	-1.634%
CN(C)C(=O)C1CN(Cc2ccsc2)CCN(S(C)(=O)=O)C1 (stereo not given)	92.25%
Cc1nc(CN2CCCN(Cc3nc4c(F)cccc4[nH]3)CC2)no1	93.2%
CC(C)N(C)C(=O)C1=NOC2(CCN(C(=O)NCc3cccnc3)C2)C1 (stereo not given)	-9.701%
CC(C)c1nn(C)c(Cl)c1CNCC(O)c1cccc(F)c1.Cl (stereo not given)	10.68%
CCCNC(=O)Cn1cc(C#N)c(=O)c2cc(Br)ccc21	-9.356%
CC(C)N(C)C(=O)CN1C(=O)OC[C@@H]1c1ccccc1	-15.23%
CN1CCN(Cc2cn3c(n2)CNCC3)CC1.Cl.Cl.Cl	-6.492%
CN(C)Cc1cnc(CC2CCN(CCc3ccccc3)CC2)cn1	90.66%
COc1ccc2c(c1)CN(Cc1ccco1)C(=O)CCN2	81.17%
O=C(O)C(F)(F)F.O=C(O)C(F)(F)F.O=C(O)C(F)(F)F.c1ccc(CN2CCc3ncnc(N4CCCC4)c3CC2)nc1	8.605%
CC1CCN(CC(=O)NC2CCN(C(C)c3ccccc3)CC2)CC1.Cl (stereo not given)	112.7%
c1cc(NCc2ccsc2)cc(-c2nnc[nH]2)c1	-4.767%

SMILES	Percent Effect
CCOc1ccc(CNC2CCCN(c3cccnn3)C2)cc1OC (stereo not given)	-5.556%
Cc1cnc(N2CCC(c3ccccc3)CC2)nc1-c1ccnn1C	-8.504%
COc1ccc(C)cc1CCNS(=O)(=O)c1ccc2c(c1)CCC(=O)N2	-14.2%
CC(C)(CNc1cn[nH]c(=O)c1Cl)c1ccc2c(c1)OCO2	11.94%
Cn1ncc2c1C(COCC1CC1)CN(S(C)(=O)=O)C2 (stereo not given)	3.209%
Cc1cnc(N2CC[C@H]3[C@@H]2CCC(=O)N3c2ccccc2)nc1.O=C(O)C(F)(F)F	112.6%
CCC[C@H]1CN(C2CCOCC2)C[C@@H]1NC(=O)CCCn1ccnc1	-3.438%
C=C(C)COc1cccc(C(=O)N2CCC(O)(c3ccccc3)CC2)c1	-7.065%
COCCNC(=O)c1cc2c(nc1O)CC(c1cccs1)CC2=O (stereo not given)	7.497%
Cc1nc(C(=O)N2CCC(c3nnc(Cn4ccnc4)n3C)CC2)cs1	92.58%
CC(NC(=O)Nc1nccs1)C(=O)NC1CCCC1 (stereo not given)	13.07%
Cc1ccc(C(=O)NCC(c2cnn(C)c2)N(C)C)c(O)c1 (stereo not given)	194.8%
O=C(O)C(F)(F)F.c1csc(CN2CCc3ncnc(C4CCOC4)c3CC2)c1 (stereo not given)	-9.496%
CN(C)c1nccc(CNS(=O)(=O)c2ccc(F)c(Cl)c2)n1	-4.41%
c1cnn(CC2CCCN2Cc2noc(C3CC3)n2)c1 (stereo not given)	88.48%
c1ccc(-c2nc(CNC3CCCN(c4cccnn4)C3)no2)cc1 (stereo not given)	-14.96%
O=C(Nc1ccc(F)cc1)N(CCC(F)(F)F)C[C@H](O)CO	-0.3648%
CN(CCc1cn[nH]c1)C(=O)C1CC(=O)N(Cc2cccnc2)C1 (stereo not given)	1.356%
Cn1ccc(CN2CCC(CC(=O)N3CCCC3)CC2)cc1=O	63.9%
CC(Cn1cccn1)NC(=O)Nc1nncs1 (stereo not given)	94.45%
CCc1nc(N)nc(NCCC(=O)NC2CCCCC2)c1C	10.22%
NC(=O)N1CCC2(CCN(Cc3cccc(F)c3)CC2)CC1.O=C(O)C(F)(F)F	7.684%
Cc1ccc(NS(=O)(=O)CC2=NC(=O)n3cccc3C2=O)cc1	7.318%
Cc1nn(Cc2ccc(C(=O)NCCCN3CCCC3=O)o2)c(C)c1Cl	113%

SMILES	Percent Effect
C[C@@H]1CN(Cc2ccc(C(F)(F)F)cc2F)CC[C@]1(C)O	-2.035%
CCSc1cc(C(=O)NCCC(=O)Nc2ccccn2)ccn1	-16.79%
Cc1occc1C(=O)N1CCCN(Cc2ncc(Cl)n2C)CC1	3.419%
O=c1cc(CNCc2ccc3c(c2)OCO3)nc2ccccn12	121%
O=C(Nc1ccnc2ccnn12)c1ccc(NC2CC2)nc1	-6.003%
CC(C)(C)c1n[nH]c(C2CN(CCc3cccs3)CCO2)n1 (stereo not given)	121.2%
COC(=O)[C@@H]1CN(C(=O)Nc2ccccc2)CCN1C(C)=O	-6.785%
COc1ccc2c(c1)CCCN2C(=O)NC1CCCCNC1=O (stereo not given)	-4.83%
Cc1ccc2[nH]c(CO[C@H]3CN(C(=O)C4CC4)C[C@H]3F)nc2c1	-10.96%
Cn1cccc1C(=O)N1CCC2(CCCN2c2ncccn2)CC1.O=C(O)C(F)(F)F	1.069%
CCn1ncc2c1C(COC)CN(Cc1cccnc1)C2.O=C(O)C(F)(F)F.O=C(O)C(F)(F)F.O=C(O)C(F)(F)F (stereo not given)	103%
COC(=O)CCC(=O)NC1CCCc2cc(OC(F)F)ccc21 (stereo not given)	7.111%
CCC(C)(NCc1ncc(C(C)C)o1)c1nccs1 (stereo not given)	-9.094%
NC(=O)CN1CC2(CCC1=O)CCN(Cc1cc(F)ccc1Cl)CC2	6.267%
Cc1nc(N(C)C)nc(NCCc2cnccn2)c1C	98.55%
O=S(=O)(CC1CC1)c1ncc(CN2CCOCC2)n1CC1CCCO1 (stereo not given)	1.621%
CC1CCCN1C1CCN(C(=O)c2cccc(F)c2)CC1 (stereo not given)	1.778%
O=C(c1cnccn1)N1CC(S(=O)(=O)c2ccc(Cl)cc2)C1	115.9%
Cc1cc(S(=O)(=O)Nc2onc(C)c2C)sc1C	-16.29%
CC1CN(C(=O)Nc2cc(C(F)(F)F)c[nH]c2=O)CC(C)(C)O1 (stereo not given)	113.6%
c1cnn(-c2ccc(CN3CCOC(Cn4cncn4)C3)cc2)c1 (stereo not given)	-5.555%
Cc1nonc1C1CCCN1C(=O)c1cc2n(n1)CCCN(C(C)C)C2 (stereo not given)	4.032%
CS(=O)(=O)CCOCCNc1ccc(Br)cn1	-8.426%
